“And” between values parts separate entries of the source, which are not always exact repeats. Equal entries are not always repeated. Results filed as inconclusive are left out. Entries that show only a call come without a potency. A structure can be active in one record and inactive in another. The source made the active and inactive calls. Unless noted, the call rests on the fitted dose curve; in most records, active means well fitted curve in the direction sought with a large enough effect in the repeat runs; inconclusive means weak or mixed curves; inactive means no such curve, though single readings can be large; an effect the other way counts as inactive or inconclusive.
Assays:
[1] = qHTS assay for small molecule agonists of the p53 signaling pathway (AID 651631; calls by dose curve; further: nearly all actives have a fitted effect of over 15% in size; further: potency means the concentration at half of the fitted maximal effect); details: HCT-116 p53RE-bla reporter, beta-lactamase FRET ratio, 16 h; series mostly up to 73.3 µM
Procedure, shortened: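 HCT-116 cells carrying a stable p53 response element–beta-lactamase reporter were plated, rested 5 h at 37 °C, then exposed to compound in DMSO for 16 h at 37 °C; reporter activity was read as FRET substrate fluorescence after 2 h at room temperature.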

[2] = qHTS assay for small molecules that induce genotoxicity in human embryonic kidney cells expressing luciferase-tagged ATAD5 (AID 651632); details: HEK293T ATAD5-luciferase induction, 16 h; series mostly up to 83.3 µM; further: nearly all actives have a fitted effect of over 15% in size
Procedure, shortened: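 Increased luciferase signal from ATAD5-tagged reporter cells indicates DNA-damage-driven ATAD5 induction. HEK293T cells are treated for 16 hr at 37C before detection with Amplite.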

[3] = qHTS assay for small molecule agonists of the p53 signaling pathway - cell viability (AID 651633; calls by dose curve; further: nearly all actives have a fitted effect of over 30% in size; further: potency means the concentration at half of the fitted maximal effect); details: p53RE-bla HCT-116 viability, ATP luminescence, 16 h; series mostly up to 83.3 µM
Procedure, shortened: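 Viability counter-read: CellTiter-Glo luminescence (30 min, room temperature) in the same p53RE-bla plates. These plates had been exposed to compounds for 16 h at 37 C.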

[4] = qHTS assay for small molecules that induce genotoxicity in human embryonic kidney cells expressing luciferase-tagged ATAD5 - cell viability (AID 651634; calls by dose curve; further: nearly all actives have a fitted effect of over 25% in size; further: potency means the concentration at half of the fitted maximal effect); details: HEK293T ATAD5-luc cells viability, CellTiter-Fluor, 15.5 h; series mostly up to 83.3 µM
Procedure, shortened: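 Cytotoxicity counterscreen in HEK293T cells bearing an ATAD5-luciferase reporter: live-cell protease activity measured by CellTiter-Fluor fluorescence after 15.5 hr compound exposure.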

[5] = qHTS assay for small molecule disruptors of the mitochondrial membrane potential - cell viability (AID 720634; calls by dose curve; further: nearly all actives have a fitted effect of over 20% in size; further: potency means the concentration at half of the fitted maximal effect); details: HepG2 viability, ATP luminescence (CellTiter-Glo), 1 h; series mostly up to 83.2 µM
Procedure, shortened: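 After overnight attachment at 37 C, HepG2 cells received compound or DMSO vehicle for 1 hr. Viability is then taken from ATP-driven luminescence following a 30 min room-temperature CellTiter-Glo step.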

[6] = qHTS assay for small molecule disruptors of the mitochondrial membrane potential (AID 720635); details: HepG2 mitochondrial membrane potential, Mito-MPS dye ratio; series mostly up to 83.2 µM; further: potency means the concentration at half of the fitted maximal effect
Procedure, shortened: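 Mitochondrial membrane potential tracked with Mito-MPS dye, red aggregates (ex 540/em 590 nm) against green monomers (ex 490/em 535 nm). Compound treatment 1 hr at 37C, dye 30 min in HepG2.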

[7] = qHTS assay to test for compound auto fluorescence at 590 nm (red) in HepG2 cells (AID 720674); details: HepG2 autofluorescence, red 540/590 nm, 1 h; series mostly up to 91.3 µM
Procedure, shortened: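 We screened compounds on adherent HepG2 cells, incubating them for an hour at 37 C in 5% CO2 before reading emission at 590 nm under 540 nm excitation; values reflect equivalence to Rose Bengal sodium fluorescence.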

[8] = qHTS assay to test for compound auto fluorescence at 460 nm (blue) in HEK293 cells (AID 720678); details: blue autofluorescence 405/460 nm; series mostly up to 91.3 µM
Procedure, shortened: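 After cell attachment (4-5 hr, 37C), compounds were pinned onto HEK293 monolayers in 10% dialyzed FBS medium. The blue channel (405/460 nm) was read following overnight culture. Equivalency was calculated against triamterene.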

[9] = qHTS assay to test for compound auto fluorescence at 590 nm (red) in HEK293 cells (AID 720679); details: red autofluorescence 540/590 nm; series mostly up to 91.3 µM
Procedure, shortened: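 Plates of HEK293 cells (10% dialyzed FBS) are treated with 23 nL compound or DMSO vehicle after a 4-5 hr attachment period, incubated overnight at 37C, and read for red fluorescence at 540/590nm.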

[10] = qHTS assay to test for compound auto fluorescence at 535 nm (green) in HepG2 cells (AID 720675); details: green autofluorescence 485/535 nm, 1 h; series mostly up to 91.3 µM

Structure (SMILES) | Potency [1] | Potency [2] | Potency [3] | Potency [4] | Potency [5] | Potency [6] | outcome [7] | Potency [8] | outcome [9] | outcome [10]
O=C(Oc1ccccc1)c1ccc(O)cc1 | inactive | inactive | inactive | inactive | 61.1 µM (active) | 61.1 µM (active) | inactive | inactive | inactive | 
COC(=O)c1ccc(C(=O)OC)cc1 | inactive | inactive | inactive | inactive | inactive | inactive | inactive | inactive | inactive | inactive
CC1Cc2ccccc2N1NC(=O)c1ccc(Cl)c(S(N)(=O)=O)c1 (stereo not given) | inactive | inactive | inactive | inactive | inactive | inactive | inactive | inactive | inactive | inactive
OCC1CCCO1 (stereo not given) | inactive | inactive | inactive | inactive | inactive | inactive | inactive | inactive | inactive | inactive
CC(C)Cc1ccccc1 | inactive | inactive | inactive | inactive | inactive | inactive | inactive | inactive | inactive | 
OC[C@@H](O)[C@H](O)[C@H](O)[C@@H](O)CO | inactive | inactive | inactive | inactive | inactive | inactive | inactive | inactive | inactive | 
CCCCC(CC)COC(=O)CCCCCCCC(=O)OCC(CC)CCCC (stereo not given) | inactive | inactive | inactive | inactive | inactive |  | inactive | inactive | inactive | inactive
COCC(=O)O | inactive | inactive | inactive | inactive | inactive | inactive | inactive | inactive | inactive | inactive
Cn1c([N+](=O)[O-])cnc1COC(N)=O | inactive | inactive | inactive | inactive | inactive | inactive | inactive | inactive | inactive | 
Nc1cc(-c2ccncc2)c[nH]c1=O | inactive | inactive | inactive | inactive | inactive | inactive | inactive | inactive | inactive | inactive
CC1=C(CC(=O)O)c2cc(F)ccc2/C1=C\c1ccc(S(C)=O)cc1 (stereo not given) | inactive | inactive | inactive | inactive | inactive |  | inactive | inactive | inactive | inactive
CCCCC(CC)C(=O)OCCOCCOCCOC(=O)C(CC)CCCC (stereo not given) | inactive | inactive | inactive | inactive | inactive | inactive and 15.4 µM (active) | inactive | inactive | inactive | inactive
O=C(c1cc(O)c(O)c(O)c1)c1ccc(O)c(O)c1O | 54.3 µM (active) | inactive | 54.3 µM (active) | 54.3 µM (active) and 54.5 µM (active) | inactive | 30.5 µM (active) and 19.3 µM (active) | inactive | inactive | inactive | inactive
CN(C)c1ccc(C(=N)c2ccc(N(C)C)cc2)cc1 | 4.28 µM (active) and 5.88 µM (active) | inactive | inactive | 48 µM (active) and 46.7 µM (active) | inactive | 27 µM (active) and 46.7 µM (active) | inactive | inactive | inactive | 
Cc1ccc(N)c(S(=O)(=O)O)c1 | inactive | inactive | inactive | inactive | inactive | inactive | inactive | inactive | inactive | inactive
CCOC(=O)/C=C\C(=O)OCC | inactive | inactive | inactive | inactive | inactive | inactive | inactive | inactive | inactive | inactive
O=S(=O)(O)c1cc(S(=O)(=O)O)c2c(N=Nc3ccccc3)c(O)ccc2c1 | inactive | inactive | inactive | 48.8 µM (active) and 61.1 µM (active) | inactive |  | inactive | inactive | inactive | inactive
Cc1ccc(C)c(C)c1 | inactive | inactive | inactive | inactive | inactive | inactive | inactive | inactive | inactive | 
C=C1C2CCC(C2)C1(C)C (stereo not given) | inactive | inactive | inactive | inactive | inactive | inactive | inactive | inactive | inactive | inactive
Clc1cc(Cl)c(Cl)cc1Cl | inactive | inactive | inactive | inactive | inactive | inactive | inactive | inactive | inactive | 
Cc1cc(=O)[nH]c(C(C)C)n1 | inactive | inactive | inactive | inactive | inactive | inactive | inactive | inactive | inactive | inactive
CCCCNC(N)=O | inactive | inactive | inactive | inactive | inactive | inactive | inactive | inactive | inactive | inactive
C=C(C)C(=O)OCC(CC)(COC(=O)C(=C)C)COC(=O)C(=C)C | inactive | inactive | inactive | inactive | inactive | inactive | inactive | inactive | inactive | 
O=S(=O)(O)CCS | inactive | inactive | inactive | inactive | inactive | inactive | inactive | inactive | inactive | 

Structure (SMILES) | Potency [1] | Potency [2] | Potency [3] | Potency [4] | Potency [5] | Potency [6] | outcome [7] | Potency [8] | outcome [9] | outcome [10]
OC[C@@H](O)[C@@H](O)[C@H](O)[C@@H](O)CO | inactive | inactive | inactive | inactive | inactive | inactive | inactive | inactive | inactive | 
CCCCOCCO | inactive | inactive | inactive | inactive | inactive | inactive | inactive | inactive | inactive | inactive
C=C(C)C(=O)OCCC[Si](OC)(OC)OC | inactive | inactive | inactive | inactive | inactive | 76.1 µM (active) and inactive | inactive | inactive | inactive | 
COCC(C)O (stereo not given) | inactive | inactive | inactive | inactive | inactive |  | inactive | inactive | inactive | inactive
CC(C)(CO)COC(=O)C(C)(C)CO | inactive | inactive | inactive | inactive | inactive | inactive | inactive | inactive | inactive | inactive
NCc1cccc(CN)c1 | inactive | inactive | inactive | inactive | inactive | inactive | inactive | inactive | inactive | inactive
CC(C)(C)C1CCC(O)CC1 (stereo not given) | inactive | inactive | inactive | inactive | inactive | inactive | inactive | inactive | inactive | inactive
NS(=O)(=O)c1cc2c(cc1Cl)NC=NS2(=O)=O | inactive | inactive | inactive | inactive | inactive | inactive | inactive | inactive | inactive | inactive
COC(=O)c1ccccc1O | inactive | inactive | inactive | inactive | inactive | inactive | inactive | inactive | inactive | inactive
O=C(c1ccc(O)cc1)c1ccc(O)cc1O | 27.6 µM (active) | inactive | inactive | inactive | 55 µM (active) | 19.5 µM (active) and 54.5 µM (active) | inactive | inactive | inactive | inactive
CC[Si](OC(C)=O)(OC(C)=O)OC(C)=O | inactive | inactive | inactive | inactive | inactive | inactive | inactive | inactive | inactive | inactive
CCCCCCOC(C)=O | inactive | inactive | inactive | inactive | inactive | inactive | inactive | inactive | inactive | inactive
O=C1O[C@H](CO)[C@@H](O)[C@H](O)[C@H]1O | inactive | inactive | inactive | inactive | inactive | inactive | inactive | inactive | inactive | 
CNC[C@H](O)[C@@H](O)[C@H](O)[C@H](O)CO | inactive | inactive | inactive | inactive | inactive | inactive | inactive | inactive | inactive | 
CC(=O)Nc1ccc(C(=O)O)cc1 | inactive | inactive | inactive | inactive |  | inactive | inactive | inactive | inactive | inactive
Clc1ccc(Cl)c(Cl)c1Cl | inactive | inactive | inactive | inactive |  |  | inactive | inactive | inactive | inactive
CCCCCCCCCCCCN | inactive | inactive | inactive and 27.3 µM (active) |  | inactive |  | inactive | inactive | inactive | inactive
CC(=O)CCc1ccccc1 | inactive | inactive | inactive | inactive |  | inactive | inactive | inactive | inactive | inactive
CCC(=O)O | inactive | inactive | inactive | inactive |  |  | inactive | inactive | inactive | inactive
OCCOCCOCCOCCO | inactive | inactive | inactive | inactive |  | inactive | inactive | inactive | inactive | inactive
C=C(C)C(=O)OCCCCCC | inactive | inactive | inactive | inactive | inactive |  | inactive | inactive | inactive | 
c1ccc2ccccc2c1 | inactive | inactive | inactive | inactive |  | inactive | inactive | inactive | inactive | inactive
C[C@@H](O)[C@H]1C(=O)N2C(C(=O)O)=C(S[C@@H]3CN[C@H](C(=O)N(C)C)C3)[C@H](C)[C@H]12 | inactive | inactive | inactive | inactive | inactive |  | inactive | inactive | inactive | inactive

From PubChem BioAssay (Tox21)
